# Results as given in PubChem BioAssay (Tox21).
# A number with no mark means an inactive call. Results filed as inconclusive are left out. A call without a number means that no potency is given here. Active and inactive are the calls of the source. Unless noted, the call rests on the fitted dose curve; in most records, active means well fitted curve in the direction sought with a large enough effect in the repeat runs; inconclusive means weak or mixed curves; inactive means no such curve, though single readings can be large; an effect the other way counts as inactive or inconclusive.
# Tests used:
# [1] = qHTS assay to identify small molecule antagonists of the estrogen related receptor (ERR) signaling pathway from Tox21 library - cell viability counter screen (AID 1224834); further: nearly all actives have a fitted effect of over 30% in size
# Summary of the method: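 Seeded ERR cells were rested 6 h at 37 C/5% CO2 before compounds, positive and negative controls or DMSO were added. Incubation continued for 17.5 h, and viability was then quantified by CellTiter-Fluor fluorescence.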
# [2] = target: Luciferin 4-monooxygenase (Photinus pyralis) (UniProt P08659); assay: qHTS assay to identify small molecule inhibitors of firefly luciferase (AID 1224835); further: nearly all actives have a fitted effect of over 25% in size; further: potency means the concentration at half of the fitted maximal effect
# Luciferin 4-monooxygenase (Photinus pyralis), sequence (P08659 whole entry, looked up): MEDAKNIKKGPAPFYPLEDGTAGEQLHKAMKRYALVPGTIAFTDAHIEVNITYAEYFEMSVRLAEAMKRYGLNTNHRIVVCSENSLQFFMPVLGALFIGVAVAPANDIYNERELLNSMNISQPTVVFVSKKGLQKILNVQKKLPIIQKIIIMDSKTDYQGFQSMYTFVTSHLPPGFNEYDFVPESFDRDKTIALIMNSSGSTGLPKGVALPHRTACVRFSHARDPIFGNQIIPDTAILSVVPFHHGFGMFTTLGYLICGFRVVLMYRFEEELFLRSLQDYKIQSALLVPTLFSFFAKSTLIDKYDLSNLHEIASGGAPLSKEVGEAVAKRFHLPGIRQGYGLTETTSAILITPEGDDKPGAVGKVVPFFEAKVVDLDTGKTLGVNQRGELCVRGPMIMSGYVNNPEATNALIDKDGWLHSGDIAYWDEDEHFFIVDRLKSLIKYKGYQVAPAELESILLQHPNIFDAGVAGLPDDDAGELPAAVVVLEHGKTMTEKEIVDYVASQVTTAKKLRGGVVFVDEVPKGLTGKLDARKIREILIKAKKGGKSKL
# Summary of the method: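 Inhibition of purified Photinus luciferase is measured by luminescence. Substrate levels (D-luciferin, ATP) sit at their KM values. Each compound is tested in a concentration series.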
# [3] = qHTS assay to identify small molecule agonists of the constitutive androstane receptor (CAR) signaling pathway - cell viability counter screen (AID 1224836); further: nearly all actives have a fitted effect of over 45% in size
# Summary of the method: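 Fluorescence from CellTiter-Fluor indicates live cells after 23 h exposure. The human hepatoma line expresses hCAR and a CYP2B6-2.2kb reporter. Incubation medium contains 0.75 uM PK11195 (final).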
# [4] = target: Nuclear receptor subfamily 1 group I member 3 (Homo sapiens) (UniProt Q14994); assay: qHTS assay to identify small molecule antagonists of the constitutive androstane receptor (CAR) signaling pathway (AID 1224838);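 further: HepG2 cells stably expressing hCAR with CYP2B6 luciferase reporter stimulated by CITCO; nearly all actives have a fitted effect of over 40% in size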
# Nuclear receptor subfamily 1 group I member 3 (Homo sapiens), sequence (Q14994 whole entry, looked up): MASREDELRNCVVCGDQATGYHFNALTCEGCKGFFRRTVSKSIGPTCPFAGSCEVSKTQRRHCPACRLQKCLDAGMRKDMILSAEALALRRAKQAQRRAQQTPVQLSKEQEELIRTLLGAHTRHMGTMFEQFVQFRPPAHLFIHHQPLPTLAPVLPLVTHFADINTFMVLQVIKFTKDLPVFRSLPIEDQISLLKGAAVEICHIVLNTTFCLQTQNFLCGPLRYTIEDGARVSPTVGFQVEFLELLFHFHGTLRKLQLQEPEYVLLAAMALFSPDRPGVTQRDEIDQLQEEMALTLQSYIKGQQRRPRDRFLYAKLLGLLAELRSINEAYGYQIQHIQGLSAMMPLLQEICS
# Summary of the method: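 Human hepatoma HepG2 cells expressing hCAR and a CYP2B6 promoter (2.2 kb) luciferase construct; compound titration (15 points) with 50 nM CITCO final, 24 h at 37 C/5% CO2; luminescence via ONE-Glo after 30 min at room temperature.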
# [5] = target: Nuclear receptor subfamily 1 group I member 3 (Homo sapiens) (UniProt Q14994); assay: qHTS assay to identify small molecule agonists of the constitutive androstane receptor (CAR) signaling pathway (AID 1224839); further: nearly all actives have a fitted effect of over 15% in size; further: potency means the concentration at half of the fitted maximal effect;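 on activation: HepG2 cells stably carrying human CAR and a CYP2B6 luciferase reporter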
# Summary of the method: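 Stable hCAR/CYP2B6-2.2kb HepG2 line in DMEM with 10% FBS; compounds (15 concentrations) and 0.75 uM PK11195 final, 24 h at 37 C/5% CO2, then ONE-Glo luminescence after 30 min.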
# [6] = qHTS assay to identify small molecule antagonists of the estrogen related receptor signaling pathway with the pleiotropic PPARgamma coactivator (PGC) from Tox21 10K library - cell viability counter screen (AID 1224840; active means well fitted cell-killing curve with a large enough effect in the repeat runs, not every such curve was filed as active; further: nearly all actives have a fitted effect of over 40% in size)
# Summary of the method: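 Seeded PGC/ERR cells (2,000/well, 6 h, 37 C/5% CO2) get compound by pin tool; 17.5 h incubation at 37 C; CellTiter-Fluor added, 30 min, fluorescence measured.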
# [7] = target: Thyrotropin receptor (Homo sapiens) (UniProt P16473); assay: qHTS assay to identify small molecule agonists of the thyroid stimulating hormone receptor (TSHR) signaling pathway (AID 1224843; calls by dose curve; further: nearly all actives have a fitted effect of over 45% in size)
# Thyrotropin receptor (Homo sapiens), sequence (P16473 whole entry, looked up): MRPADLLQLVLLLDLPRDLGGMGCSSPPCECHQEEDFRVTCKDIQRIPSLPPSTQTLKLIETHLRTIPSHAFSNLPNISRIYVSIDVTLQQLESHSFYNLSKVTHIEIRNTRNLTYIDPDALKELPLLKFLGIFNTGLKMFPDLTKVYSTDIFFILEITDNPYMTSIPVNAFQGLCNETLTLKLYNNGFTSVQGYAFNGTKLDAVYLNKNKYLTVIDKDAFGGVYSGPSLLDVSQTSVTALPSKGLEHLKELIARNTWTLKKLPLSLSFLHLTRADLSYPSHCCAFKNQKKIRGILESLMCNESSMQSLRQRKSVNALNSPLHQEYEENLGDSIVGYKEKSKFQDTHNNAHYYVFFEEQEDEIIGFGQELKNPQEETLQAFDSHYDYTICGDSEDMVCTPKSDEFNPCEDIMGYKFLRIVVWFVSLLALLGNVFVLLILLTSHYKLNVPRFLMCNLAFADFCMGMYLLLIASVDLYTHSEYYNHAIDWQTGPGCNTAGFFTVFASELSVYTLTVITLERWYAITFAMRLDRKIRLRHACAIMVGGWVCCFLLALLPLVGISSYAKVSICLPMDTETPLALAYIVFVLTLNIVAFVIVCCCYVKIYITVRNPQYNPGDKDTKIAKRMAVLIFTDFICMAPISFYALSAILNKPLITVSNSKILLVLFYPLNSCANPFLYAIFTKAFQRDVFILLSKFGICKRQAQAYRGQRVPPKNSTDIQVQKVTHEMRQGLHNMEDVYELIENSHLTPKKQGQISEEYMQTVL
# Summary of the method: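 Agonist activity read as cAMP rise via d2/cryptate HTRF competition, 1 h room-temperature detection, in HEK293 cells expressing TSHR. Fifteen-point titrations, each run in triplicate, with a 30 min room-temperature incubation beforehand.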
# [8] = qHTS assay to identify small molecule agonists of H2AX (AID 1224845; active means well fitted activation curve with a large enough effect in the signal ratio in the repeat runs, not every such curve was filed as active; the % refers to the signal ratio)
# Summary of the method: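 Phospho-H2AX Ser139 measured by HTRF (ex 320 nm; em 665 and 620 nm) after 24 hr antibody incubation. Compounds, 15 concentrations, 0.76% DMSO, were applied to CHO-K1 cells for 3hr at 37C before lysis.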
# [9] = qHTS assay to identify small molecule agonists of the hypoxia (HIF-1) signaling pathway (AID 1224846; active means well fitted activation curve with a large enough effect in the signal ratio in the repeat runs, not every such curve was filed as active; the % refers to the signal ratio)
# Summary of the method: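 Reporter induction in HRE-bla ME-180 cells is taken as agonism: cells sit 5 hrs after plating, receive compounds or DMSO only, incubate 17 hrs at 37C under 5% CO2, and are loaded with CCF4-AM for beta-lactamase FRET measurement.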
# [10] = qHTS assay to identify small molecule agonists of H2AX - cell viability counter screen (AID 1224847; calls by dose curve; further: top concentration of the series differs between compounds; nearly all actives have a fitted effect of over 30% in size)
# Summary of the method: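 Viability of CHO-K1 (wild type) cells after 3 hr compound exposure was measured by CellTiter-Glo luminescence.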
# [11] = qHTS RealTime-Glo MT Cell Viability Assay in HepG2 cells - 24 hour (AID 1224867); further: nearly all actives have a fitted effect of over 50% in size
# Summary of the method: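 HepG2 cells were seeded at 600 cells/well together with NanoLuc luciferase and a cell-permeant prosubstrate, preincubated 5 h at 37 C/5% CO2, then pin-dosed with compounds in DMSO. Nonlytic luminescence from viable cells was read at each time point.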
# [12] = qHTS RealTime-Glo MT Cell Viability Assay in HEK293 cells - 32 hour (AID 1224868); further: top concentration of the series differs between compounds; nearly all actives have a fitted effect of over 50% in size
# Summary of the method: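 HEK293 cells were seeded at 600 cells/well together with NanoLuc luciferase and cell-permeant prosubstrate, preincubated 5 h at 37 C/5% CO2, then given compound in DMSO by pintool. Luminescence from viable-cell prosubstrate reduction was read repeatedly over 40 h.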
# [13] = A CellTox Green Cytotoxicity Assay to monitor cytotoxicity in HEK293 cells - 0 hour (AID 1224869); further: nearly all actives have a fitted effect of over 50% in size
# Summary of the method: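 Tox21 screen in HEK293: membrane-impermeant cyanine dye fluoresces on binding dead-cell DNA; compound pinned 5 h post-seeding, plates held at 37 C, signal read repeatedly through 40 h.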
# [14] = qHTS assay to identify small molecule agonists of the hypoxia (HIF-1) signaling pathway - cell viability counter screen (AID 1224844; calls by dose curve; further: nearly all actives have a fitted effect of over 50% in size)
# Summary of the method: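 HRE-bla ME-180; 0.5% dFBS; cpd 17 h, 37C, 5% CO2; CellTiter-Glo lum., 30 min RT, post-FRET read, same wells.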
# [15] = qHTS assay to identify small molecule agonists of the estrogen related receptor signaling pathway with the pleiotropic PPARgamma coactivator (PGC) from Tox21 10K library (AID 1224842); further: nearly all actives have a fitted effect of over 15% in size
# Summary of the method: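 Luminescence from One-Glo (30 min, room temperature) measured after PGC/ERR cells had 18 h at 37 C with pinned compound (23 nL in DMSO). Cells had been seeded at 2,000 per well and pre-incubated 6 h.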
# [16] = qHTS assay to identify small molecule antagonists of the estrogen related receptor (ERR) signaling pathway from Tox21 library (AID 1224848); further: nearly all actives have a fitted effect of over 50% in size; further: potency means the concentration at half of the fitted maximal effect
# Summary of the method: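 Luciferase luminescence (ONE-Glo, 30 min room temperature) was the read-out. Cells of the NTP-supplied ERR line, 2,000 per well, were given 6 h at 37 C before compound addition in DMSO and 18 h exposure at 37 C.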
# [17] = qHTS assay to identify small molecule agonists of the estrogen related receptor (ERR) signaling pathway from Tox21 library (AID 1224849; calls by dose curve; further: nearly all actives have a fitted effect of over 15% in size); settings: ERR reporter cell line, ONE-Glo luciferase, 18 h; at 92.4 µM (top of the series) unless noted
# Summary of the method: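 Tox21 compounds tested for ERR agonism in an NTP reporter cell line: 18 h treatment at 37 C, then ONE-Glo luminescence.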
# [18] = qHTS assay to identify small molecule antagonists of the estrogen related receptor signaling pathway with the pleiotropic PPARgamma coactivator (PGC) from Tox21 10K library (AID 1224841; call rule not given here)
# Summary of the method: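 Test chemicals dissolved in DMSO were applied to pre-incubated (6 h) PGC/ERR cells at 2,000 cells/well for an 18 h, 37 C treatment; reporter luminescence was then read using One-Glo.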
# [19] = qHTS assay to identify small molecule antagonists of the constitutive androstane receptor (CAR) signaling pathway - cell viability counter screen (AID 1224837); further: nearly all actives have a fitted effect of over 45% in size
# Summary of the method: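 To flag cytotoxic false antagonists, HepG2 hCAR/CYP2B6-2.2kb cells were treated 23 hr with 15-concentration compound series and 50 nM CITCO at 37 C/5% CO2; CellTiter-Fluor fluorescence was the measured end point.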
Structure (SMILES),Potency [1],Potency [2],Potency [3],Potency [4],Potency [5],Potency [6],Potency [7],Potency [8],outcome [9],Potency [10],outcome [11],Potency [12],Potency [13],Potency [14],Potency [15],Potency [16],"activity change, positive = activation [17]",Potency [18],Potency [19]
O=S(=O)(O)c1cc(Cl)c(Cl)cc1Cl,inactive,inactive,inactive,inactive,inactive,inactive,inactive,inactive,inactive,inactive,inactive,inactive,inactive,–,–,–,–,–,–
S=c1[nH][nH]c(=S)s1,inactive,11.2 µM (active),inactive,inactive,inactive,inactive,inactive,–,inactive,inactive,inactive,–,inactive,inactive,–,–,–,–,–
C[C@]12CCC(=O)C=C1[C@@H]1C[C@@H]1[C@H]1[C@@H]3[C@@H]4C[C@@H]4[C@@]4(CCC(=O)O4)[C@@]3(C)CC[C@@H]12,inactive,inactive,inactive,inactive,inactive,–,–,inactive,inactive,–,inactive,–,inactive,inactive,inactive,26.6 µM (active),-43.4% [at 42.5 µM],–,–
C[C@H](CN1CCCC1)C(=O)c1ccc(C(F)(F)F)cc1,inactive,inactive,inactive,–,inactive,inactive,inactive,inactive,inactive,inactive,–,–,inactive,–,–,–,–,–,–
COc1cc(C)c(Cc2cnc(N)nc2N)cc1OC,inactive,inactive,inactive,–,inactive,inactive,–,inactive,inactive,inactive,inactive,inactive,inactive,–,inactive,–,-2.44% [at 42.5 µM],inactive,–
Cc1cc(SC2=C(O)C[C@@](CCc3ccc(N)cc3)(C(C)C)OC2=O)c(C(C)(C)C)cc1CO,inactive,inactive,inactive,–,–,inactive,inactive,inactive,inactive,inactive,inactive,inactive,inactive,inactive,inactive,–,-7.37%,–,–
COc1ccc(/C(C)=C/C(=O)O)c(OC)c1,inactive,inactive,inactive,–,–,–,inactive,inactive,inactive,inactive,inactive,inactive,inactive,inactive,inactive,–,8.11% [at 42.5 µM],–,inactive
C=Cc1ccc(C=C)cc1,inactive,inactive,inactive,–,–,–,inactive,inactive,inactive,inactive,inactive,inactive,inactive,inactive,inactive,inactive,3.76%,–,inactive
CCCCCO,inactive,inactive,inactive,inactive,inactive,inactive,inactive,inactive,inactive,inactive,inactive,inactive,inactive,–,inactive,–,-0.565%,inactive,–
CCCCCCCCS,inactive,inactive,inactive,–,–,inactive,–,inactive,inactive,inactive,inactive,inactive,inactive,inactive,–,–,–,–,inactive
CC(=O)CC/C=C(\C)CC/C=C(\C)CC/C=C(\C)CCC=C(C)C,inactive,inactive,inactive,inactive,–,inactive,–,inactive,inactive,inactive,inactive,inactive,inactive,–,–,–,–,–,–
CC(C)NC(=O)c1ccccc1N,inactive,inactive,inactive,inactive,inactive,inactive,inactive,inactive,inactive,inactive,inactive,inactive,inactive,–,–,–,–,–,–
CS(C)=O,inactive,inactive,inactive,–,–,–,–,inactive,inactive,inactive,inactive,–,inactive,–,–,–,–,–,inactive
c1ccc(CCNc2nc(-c3ccccc3)cs2)cc1,inactive,3.47 µM (active),inactive,inactive,7.5 µM (active),inactive,inactive,inactive,inactive,–,inactive,inactive,inactive,inactive,–,–,–,–,–
CC(=O)Nc1cccc(N)c1,inactive,inactive,inactive,–,–,–,inactive,inactive,inactive,inactive,inactive,inactive,inactive,–,inactive,inactive,-3.33%,inactive,inactive
FC1(F)C(F)(F)C(F)(F)C2(F)C(F)(C1(F)F)C(F)(F)C(F)(F)C1(F)C(F)(F)C(F)(F)C(F)(F)C(F)(F)C12F (stereo not given),inactive,inactive,inactive,–,inactive,–,inactive,inactive,inactive,inactive,inactive,inactive,inactive,inactive,–,–,–,–,–
Clc1cccc(C(c2ccc3nc[nH]c3c2)n2ccnc2)c1 (stereo not given),inactive,inactive,inactive,inactive,–,–,–,–,inactive,inactive,inactive,–,inactive,–,–,–,–,–,–
O=C(O)c1cc(C(=O)O)c(C(=O)O)cc1C(=O)O,inactive,inactive,inactive,–,inactive,inactive,–,inactive,inactive,inactive,inactive,inactive,inactive,inactive,inactive,inactive,4.66%,inactive,–
